Source: PubChem BioAssay (EPA / NIEHS)
Where “and” joins values, the source holds several entries; their conditions need not be identical. Equal entries are not always repeated. A structure can be active in one record and inactive in another. Calls of active or inactive are those of the source. How the source made its calls: active means hit-call score of the fitted dose curve at least 0.9, where 1 is the maximum; inactive means score below 0.9.

Tests used:
[1] = read-out: urokinase plasminogen activator (uPA), PLAU (gene 5328); assay: BSK_KF3CT_uPA: BioMAP Diversity Plus: KF3CT Assay for urokinase plasminogen activator (uPA) Biomarker Activity (AID 2283075); conditions: primary human keratinocytes with fibroblasts; actives raise or lower the signal
How it was run: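 Skin co-culture (keratinocytes + foreskin fibroblasts), human primary; 24 h post-dose; uPA by ELISA; gain/loss fit vs DMSO baseline.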

CD40, CD40 (gene 958) [2] = assay: BSK_LPS_CD40: BioMAP Diversity Plus: LPS Assay for CD40 Biomarker Activity (AID 2283076); conditions: primary human HUVEC with PBMC; actives raise or lower the signal
How it was run: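 CD40 signal, measured by ELISA, is fitted in both directions relative to DMSO vehicle. The system is an LPS-driven human vascular primary co-culture of endothelial cells and PBMC, sampled 24 h after compound addition.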

[3] = read-out: E-selectin (Homo sapiens) (UniProt P16581); assay: BSK_LPS_Eselectin: BioMAP Diversity Plus: LPS Assay for Eselectin Biomarker Activity (AID 2283077); conditions: primary human HUVEC with PBMC; actives raise or lower the signal
How it was run: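 Signal of E-selectin, detected by ELISA, served as the endpoint; cells were umbilical vein endothelium with PBMC, read 24 h after treatment. DMSO defined baseline, and both increases and decreases were fitted.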

[4] = read-out: Interleukin-8 (IL8), CXCL8 (gene 3576); assay: BSK_LPS_IL8: BioMAP Diversity Plus: LPS Assay for Interleukin-8 (IL8) Biomarker Activity (AID 2283078); conditions: primary human HUVEC with PBMC; actives raise or lower the signal
How it was run: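 Endothelial cells and PBMC from human donors are co-cultured, treated with chemicals and LPS, then assayed for IL-8 by ELISA after 24 h. Parallel SRB staining (0.1% SRB after 10% TCA fixation, 560 nm) flags cytotoxicity.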

[5] = read-out: Interleukin-1 alpha (IL1a), IL1A (gene 3552); assay: BSK_LPS_IL1a: BioMAP Diversity Plus: LPS Assay for Interleukin-1 alpha (IL1a) Biomarker Activity (AID 2283080); conditions: primary human HUVEC with PBMC; actives raise or lower the signal
How it was run: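 Measured: IL-1 alpha via ELISA at 24 h in LPS-activated human umbilical vein endothelium–PBMC co-culture. Baseline: DMSO, bidirectional fitting.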

[6] = read-out: Monocyte Chemoattractant Protein-1 (MCP1), CCL2 (gene 6347); assay: BSK_LPS_MCP1: BioMAP Diversity Plus: LPS Assay for Monocyte Chemoattractant Protein-1 (MCP1) Biomarker Activity (AID 2283081); conditions: primary human HUVEC with PBMC; actives raise or lower the signal
How it was run: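 LPS-stimulated HUVEC/PBMC co-culture; chemical, 24 h; MCP-1 by ELISA; bidirectional fit vs DMSO; cytotoxicity via SRB (0.1% stain, 10% TCA fix, 560 nm) in parallel wells.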

[7] = BSK_LPS_PGE2: BioMAP Diversity Plus: LPS Assay for Prostaglandin E2 (PGE2) Biomarker Activity (AID 2283082); conditions: primary human HUVEC with PBMC; actives raise or lower the signal;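 on AC50: secreted prostaglandin E2 measured by ELISA in LPS-stimulated co-culture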
How it was run: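 Compounds were added to the LPS co-culture of endothelium and PBMC, and PGE2 was measured by ELISA after 24 h. Responses in either direction were fitted with DMSO as baseline.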

[8] = read-out: Macrophage colony-stimulating factor (MCSF), CSF1 (gene 1435); assay: BSK_LPS_MCSF: BioMAP Diversity Plus: LPS Assay for Macrophage colony-stimulating factor (MCSF) Biomarker Activity (AID 2283083); conditions: primary human HUVEC with PBMC; actives raise or lower the signal
How it was run: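 Compound is added to a human vascular primary co-culture of umbilical vein endothelium and blood mononuclear cells. After 24 h, M-CSF is quantified by ELISA. Signal changes are fitted in both directions against DMSO.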

[9] = read-out: Tissue Factor, F3 (gene 2152); assay: BSK_LPS_TissueFactor: BioMAP Diversity Plus: LPS Assay for Tissue Factor Biomarker Activity (AID 2283084); conditions: primary human HUVEC with PBMC; actives raise or lower the signal
How it was run: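 In this co-culture system of umbilical vein endothelium with PBMC, stimulated with LPS, cell-surface CD142 is detected by ELISA at 24 h. Endpoint values derive from bidirectional fitting, DMSO serving as baseline.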

[10] = read-out: Tumor necrosis factor (Homo sapiens) (UniProt P01375); assay: BSK_LPS_TNFa: BioMAP Diversity Plus: LPS Assay for Tumour Necrosis Factor alpha (TNFa) Biomarker Activity (AID 2283085); conditions: primary human HUVEC with PBMC; actives raise or lower the signal;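 on AC50: TNFa protein level quantified by ELISA in the co-culture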
How it was run: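 Cells (umbilical vein endothelium plus peripheral blood mononuclear cells) were dosed with chemical, incubated 24 h, then TNFa was quantified by ELISA; values derive from bidirectional fitting with DMSO as baseline.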

[11] = read-out: Vascular cell adhesion molecule 1 (VCAM1), VCAM1 (gene 7412); assay: BSK_LPS_VCAM1: BioMAP Diversity Plus: LPS Assay for Vascular cell adhesion molecule 1 (VCAM1) Biomarker Activity (AID 2283086); conditions: primary human HUVEC with PBMC; actives raise or lower the signal
How it was run: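 Cells are dosed in an LPS-stimulated endothelial/mononuclear co-culture and, after 24 h, VCAM-1 is quantified by ELISA. Activity in either direction is fitted relative to the DMSO negative control.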

CD38, CD38 (gene 952) = assay: BSK_SAg_CD38: BioMAP Diversity Plus: SAg Assay for CD38 Biomarker Activity (AID 2283087); conditions: primary human HUVEC with PBMC; actives raise or lower the signal
How it was run: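 CD38 quantified by ELISA (fluorescence) in a superantigen-activated endothelial cell–PBMC co-culture at 24 h post-dose. Activity fitted in both directions relative to DMSO; parallel SRB and Alamar Blue cytotoxicity read-outs.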

CD40, CD40 (gene 958) [12] = assay: BSK_SAg_CD40: BioMAP Diversity Plus: SAg Assay for CD40 Biomarker Activity (AID 2283088); conditions: primary human HUVEC with PBMC; actives raise or lower the signal
How it was run: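 Fluorescence ELISA read-out of CD40 from umbilical vein endothelium plus peripheral blood mononuclear cells, sampled 24 h after dosing. Values come from bidirectional curve fitting with DMSO as baseline.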

CD69, CD69 (gene 969) = assay: BSK_SAg_CD69: BioMAP Diversity Plus: SAg Assay for CD69 Biomarker Activity (AID 2283089); conditions: primary human HUVEC with PBMC; actives raise or lower the signal;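 on AC50: cell surface CD69 protein quantified by ELISA with fluorescence detection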
How it was run: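 Values derive from bidirectional fitting relative to DMSO vehicle. Cells: umbilical vein endothelium plus peripheral blood mononuclear cells, treated 24 h before fluorescent ELISA for CD69.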

[13] = read-out: Monocyte Chemoattractant Protein-1 (MCP1), CCL2 (gene 6347); assay: BSK_SAg_MCP1: BioMAP Diversity Plus: SAg Assay for Monocyte Chemoattractant Protein-1 (MCP1) Biomarker Activity (AID 2283090); conditions: primary human HUVEC with PBMC; actives raise or lower the signal
How it was run: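 Values derive from bidirectional fitting of ELISA-measured MCP1 against DMSO controls. Readings were taken 24 h after dosing human vascular endothelial cells co-cultured with peripheral blood mononuclear cells under superantigen stimulation.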

[14] = read-out: E-selectin (Homo sapiens) (UniProt P16581); assay: BSK_SAg_Eselectin: BioMAP Diversity Plus: SAg Assay for Eselectin Biomarker Activity (AID 2283091); conditions: primary human HUVEC with PBMC; actives raise or lower the signal
How it was run: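 Primary human endothelial cells and peripheral blood mononuclear cells were co-cultured and exposed to chemical for 24 hours. E-selectin levels were then quantified by ELISA, with bidirectional curve fitting normalised to DMSO controls.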

[15] = read-out: Monokine induced gamma interferon (MIG), CXCL9 (gene 4283); assay: BSK_SAg_MIG: BioMAP Diversity Plus: SAg Assay for Monokine induced gamma interferon (MIG) Biomarker Activity (AID 2283092); conditions: primary human HUVEC with PBMC; actives raise or lower the signal
How it was run: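 Values reflect bidirectional fitting of ELISA-measured MIG against DMSO vehicle, taken 24 h after dosing of a co-culture of human umbilical vein endothelial cells and peripheral blood mononuclear cells.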

[16] = BSK_SAg_PBMCCytotoxicity: PBMC Cytotoxicity Assessment in the BioMAP Diversity Plus: SAg Assay (AID 2283093); conditions: primary human HUVEC with PBMC;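 further: fitted both ways against DMSO so a hit may be loss or gain of signal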;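 on AC50: PBMC superantigen activated with SEB plus TSST-1 one hour after compound addition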
How it was run: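 PBMC viability by Alamar Blue reduction, fluorescence read at 546/580 nm after 6 h dye exposure. Cells were dosed 1 h before SEB plus TSST-1 activation (20 ng/mL final each), then held 90 h; endothelial/PBMC human co-culture.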

[17] = read-out: Interleukin-8 (IL8), CXCL8 (gene 3576); assay: BSK_SAg_IL8: BioMAP Diversity Plus: SAg Assay for Interleukin-8 (IL8) Biomarker Activity (AID 2283094); conditions: primary human HUVEC with PBMC; actives raise or lower the signal
How it was run: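 Chemicals were dosed onto a human endothelial–PBMC co-culture, and IL-8 was quantified by ELISA after 24 h. Both increases and decreases were fitted relative to DMSO.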

[18] = BSK_LPS_SRB: Viability Assessment in the BioMAP Diversity Plus: LPS Assay (AID 2283079); conditions: primary human HUVEC with PBMC;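 further: total protein by sulforhodamine B absorbance as a cytotoxicity measure; measured one day after compound addition; fitted in both directions against DMSO so loss or gain of signal counts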
How it was run: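 Overt cytotoxicity was gauged by sulforhodamine B total-protein staining in a primary human vascular endothelial and mononuclear cell co-culture 24 h post-dosing. Activity was fitted in both directions relative to DMSO.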

Measured: AC50

Tumor necrosis factor (Homo sapiens), sequence (P01375 whole entry, looked up): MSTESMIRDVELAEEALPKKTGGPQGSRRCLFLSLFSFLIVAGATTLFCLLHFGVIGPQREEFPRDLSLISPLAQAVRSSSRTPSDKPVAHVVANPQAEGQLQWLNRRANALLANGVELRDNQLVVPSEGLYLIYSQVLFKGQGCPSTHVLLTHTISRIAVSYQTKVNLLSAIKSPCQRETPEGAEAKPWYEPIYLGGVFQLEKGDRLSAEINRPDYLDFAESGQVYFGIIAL
E-selectin (Homo sapiens), sequence (P16581 whole entry, looked up): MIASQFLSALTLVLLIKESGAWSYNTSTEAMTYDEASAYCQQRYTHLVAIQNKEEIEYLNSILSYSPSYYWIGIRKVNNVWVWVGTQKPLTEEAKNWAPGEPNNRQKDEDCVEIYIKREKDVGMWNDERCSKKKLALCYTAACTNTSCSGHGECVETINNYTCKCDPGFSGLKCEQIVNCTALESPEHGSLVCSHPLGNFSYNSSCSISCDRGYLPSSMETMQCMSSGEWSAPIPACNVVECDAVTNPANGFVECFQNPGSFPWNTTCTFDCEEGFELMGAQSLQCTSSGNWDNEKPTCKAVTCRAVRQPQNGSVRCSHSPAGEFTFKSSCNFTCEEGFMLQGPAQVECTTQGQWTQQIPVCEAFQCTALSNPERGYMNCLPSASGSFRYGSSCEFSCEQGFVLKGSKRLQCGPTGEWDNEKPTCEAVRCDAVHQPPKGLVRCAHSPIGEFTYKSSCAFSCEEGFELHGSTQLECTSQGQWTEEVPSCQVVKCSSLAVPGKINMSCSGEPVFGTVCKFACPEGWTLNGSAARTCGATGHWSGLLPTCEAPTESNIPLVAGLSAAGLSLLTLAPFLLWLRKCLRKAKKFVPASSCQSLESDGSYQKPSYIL

Cc1cccc(OP(=O)(Oc2cccc(C)c2)Oc2cccc(C)c2)c1
active: [10] 32.3 µM
not listed: [18]
inactive: all other assays above

CCOP(=S)(OCC)OP(=S)(OCC)OCC
active: [11] 20 µM | CD38, CD38 (gene 952) 31.8 µM | CD69, CD69 (gene 969) 30.1 µM | [14] 35.4 µM | [16] 25.3 µM | [17] 36 µM
inactive: all other assays above

CC(C)=CC1C(C(=O)OCc2cccc(Oc3ccccc3)c2)C1(C)C (stereo not given)
active: [14] 6.45 µM
not listed: [11] | [16]
inactive: all other assays above

CC1(C)[C@H](C(=O)O[C@H](C#N)c2cccc(Oc3ccccc3)c2)[C@@H]1/C=C(\Cl)C(F)(F)F
active: [1] 0.12 µM | [4] 0.0495 µM | [5] 21.3 µM | [7] 904 nM and 862 nM | [10] 2.79 µM | CD38, CD38 (gene 952) 5.06 µM | CD40, CD40 (gene 958) [12] 4.51 µM | CD69, CD69 (gene 969) 3.39 µM
inactive: [1] | CD40, CD40 (gene 958) [2] | [4] | [18] | [5] | [6] | [8] | [9] | [10] | [11] | CD38, CD38 (gene 952) | CD69, CD69 (gene 969) | [13] | [14] | [15] | [17]

CCCCCCCCCCCCc1cccc(S(=O)(=O)O)c1
active: [1] 29.6 µM
not listed: [8] | [11] | [16] | [18]
inactive: all other assays above

CCCCCCCCCCCCN(C)C
not listed: [8] | [18]
inactive: all other assays above
